Screens (PubChem)
In the library only some 4.3% were active in any assay of this set; here they are far more common.
GLP-1R inv ag = GLP-1 receptor (human) inverse agonism | HEK293 GLP-1R CRE-luciferase, luminescence, 24 h; GLP-1R form is constitutively active | Potency, µM (top dose mostly 38.3 µM), for inactives: top-dose activity change, negative = inhibition, actives largely listed as inhibitors | 410,000 compounds, 1.6% hits; further: potency means the concentration at half of the fitted maximal effect; on the % scale 0 is the no-effect control and ±100 the full control effect; nearly all actives have a fitted effect of over 55% in size
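HEK293 cells stably co-expressing a cAMP-responsive luciferase reporter and constitutively active GLP-1R were seeded, incubated 12 h, then exposed to compounds for 24 h at 37 C. Luminescence was read 12 min after detection reagent; inverse agonists lower signal.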
GLP1R ag = activates the human GLP-1 receptor | HEK293 GLP-1R CRE-luciferase, luminescence, 4-6 h; cells express a hypersensitive GLP-1R form | Potency, µM (series often up to 45.6 µM), without a hit: at the top dose activation, actives largely listed as activators | 380,000 compounds, 0.007% hits | AID 624172; further: potency means the concentration at half of the fitted maximal effect; % of control where 0% means no effect
DRD3 agonist = agonists of human D3 dopamine receptor | P35462 | AID 652048 | max activation, % | 410,000 compounds, 0.58% hits | D3R DiscoveRx beta-arrestin cells, luminescence, 90 min; in the data active means max activation above about 30%; further: 0% is about no effect
Target sequence (P35462 whole entry, looked up): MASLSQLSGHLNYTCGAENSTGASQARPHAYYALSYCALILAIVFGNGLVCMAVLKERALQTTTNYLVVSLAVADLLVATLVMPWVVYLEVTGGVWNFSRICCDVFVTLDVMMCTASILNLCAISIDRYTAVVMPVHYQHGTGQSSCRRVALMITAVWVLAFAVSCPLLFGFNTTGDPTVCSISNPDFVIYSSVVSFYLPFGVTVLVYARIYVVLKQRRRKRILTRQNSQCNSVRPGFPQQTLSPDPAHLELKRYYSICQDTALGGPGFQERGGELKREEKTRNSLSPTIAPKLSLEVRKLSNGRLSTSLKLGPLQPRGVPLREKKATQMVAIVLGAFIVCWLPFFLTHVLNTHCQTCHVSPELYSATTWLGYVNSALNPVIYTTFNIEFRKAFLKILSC
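Agonist-mode cell screen: cells plated at 1500/well and incubated overnight at 37 °C, then exposed to library compounds for 90 min at 37 °C. Detection reagent was added for 30–60 min at room temperature, and luminescence was read.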
D3 antag = antagonists of human D3 dopamine receptor | D3R cells, DiscoveRx beta-arrestin luminescence, antagonist mode; stronger effect = lower value | max response, negative = inhibition, % | 360,000 compounds, 2.5% hits; in the data active means max response below about -50%; inconclusive means no clear call, values can overlap the other calls; further: on the % scale 0 is the no-effect control and ±100 the full control effect
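Cells plated overnight at 1500 cells/well, then exposed to library compounds with dopamine controls for 90 minutes at 37 degrees C. DiscoveRx reagent added for 30–60 minutes at room temperature; luminescence read, quantitative HTS format.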
An asterisk follows results filed as active; u = inconclusive; x = no result shown; ! = a repeat was not active. Unless noted, the call rests on the fitted dose curve; in most records, active means well fitted curve in the direction sought with a large enough effect; inconclusive means small, poorly fitted or top-dose-only effect, or another doubt; inactive means no such curve, though single readings can be large; an effect the other way counts as inactive or inconclusive.

SMILES	GLP-1R inv ag	GLP1R ag	DRD3 agonist	D3 antag
Cc1c(C(=O)Nc2ccc(F)cc2)oc2ccc(S(=O)(=O)N3CCC4(CC3)OCCO4)cc12	0%	6%	65*	29
CC1CCN(CCOCCOc2ccc(Br)cc2Cl)CC1	u	-3%	-57	-75*
OCCC1CN(Cc2ccc(F)cc2Cl)CCN1CCc1ccccc1 (stereo not given)	u	2%	-18	-99*
Cc1ccc(N2CCN(CCCN3C(=O)C4CCCN4C3=O)CC2)cc1 (stereo not given)	-9%	0%	-15	-27
CCOc1ccccc1C1NC(=O)c2ccccc2N1 (stereo not given)	u	0%	1	-30
Cc1cc(C)c(C2C(C#N)=C(N)Oc3n[nH]c(C)c32)cc1CN1CCCC1 (stereo not given)	0%	-11%	-31	-112*
COc1ccc(OC2C(=O)N(Cc3ccc4c(c3)OCO4)C2c2sccc2C)cc1 (stereo not given)	0%	-1%	34*	39
CC(=O)Nc1ccc(C(=O)N/N=C/c2cc(Br)cc(Br)c2O)cc1	u	2%	9	15
COCCn1c(SCC(=O)NNC(=O)c2cc(Cl)ccc2OC)nnc1-c1ccncc1	-13%	-4%	-28	-100*
COC(=O)c1ccc(NC(=O)Nc2ccc(F)cc2)cc1	u	1%	6	12
O=c1c2ccccc2c(/C=N/n2cnnc2)c(O)n1-c1ccccc1F	1%	-9%	-1	-5
O=C(CSc1nc(=O)[nH]c2c1CCCC2)NCc1ccc(Cl)cc1	9%	x	-3	x
CCCN(CC(=O)Nc1ccccc1C)C(=O)CCCOc1ccc(Br)cc1	8.9µM*	1%	0	-4
CS(=O)(=O)c1ccc([C@@H](O)[C@@H](COC(=O)CN)NC(=O)C(Cl)Cl)cc1	x	3%	6	x
CCOC(=O)C(CCCOc1ccc(C(C)CC)cc1)C(=O)OCC (stereo not given)	10µM*	-11%	0	0
COc1ccc(Cl)cc1NC(=O)CN1c2ccccc2S(=O)(=O)c2ccccc21	u	x	-1	x
CCN(C(=O)CSc1nc2ccccc2nc1Cc1cccc(OC)c1)c1cccc(C)c1	11µM*	x	-16	x
CCc1ccc(NC(=S)NC2CC3CCCC(C2)N3Cc2ccccc2)cc1 (stereo not given)	u	8%	-11	-109*
COc1ccc(C2(c3ccc(OC)cc3)NC(=O)N(CC(=O)N(C)C3CCC(C)CC3)C2=O)cc1 (stereo not given)	u	-7%	3	5
Cc1c(C(=O)NC2CCS(=O)(=O)C2)oc2ccccc12 (stereo not given)	-5%	3%	47*	-4
Nc1cccc(Nc2nc(OC(C(F)(F)F)C(F)(F)F)nc(OC(C(F)(F)F)C(F)(F)F)n2)c1	4.5µM*	-26%	7	-23
CCc1c(CN2CCN(c3cccc(C)c3C)CC2)csc1C	-15%	x	-31	x
COC(=O)C1=C(C)NC(C)=C(C(=O)OCCN(C)Cc2ccccc2)C1c1cccc([N+](=O)[O-])c1 (stereo not given)	u	0%	-73	-51*
C[C@H](NC(=O)c1[nH]cnc1C(=O)Nc1ccc(CNC(=O)OC(C)(C)C)cc1)C(=O)OCc1ccccc1	u	-10%	80*	42
Cc1ccc(-n2nc(C(=O)Nc3ccc(F)cc3Cl)c(=O)n(C)c2=O)cc1	7%	x	4	x
CCCCCCCCCCCCCCCCCCNC(=O)OC1CCN(C(=O)OC[C@H](COC(=O)N(Cc2cccc[n+]2CC)C(=O)c2ccccc2OC)OC)CC1	x	3%	-23	x
C=C(C)COc1ccc2c(C)c(CC(=O)N3C[C@H]4C[C@@H](C3)c3cccc(=O)n3C4)c(=O)oc2c1	-7%	-6%	-7	-24
CCCCCCSc1cc(-c2nc3ccc(C)cn3c2NCc2ccccc2)ccc1OC	u	4%	62*!	40
CCN(C(=O)CSc1nc2ccccc2nc1Cc1ccc(F)cc1)c1cccc(C)c1	14%	x	2	x
NC(=O)NC(CC(=O)NCCc1ccc(S(N)(=O)=O)cc1)c1ccc(Cl)cc1 (stereo not given)	0%	3%	-1	4
